# Laboratory results taken from PMC12136788.
# Residue numbers refer to the chain shown, from its start. Whole data set: some 5,800 sequences, median “enrichment r” near 0.68, cut for the highest 2% near 11. Only a selection was taken, and the highest values are over-represented in it overall.
# B1: chr11:113276847:113276948:+|3pUTR|ENSG00000149294|msi1|FALSE|unique (ssRNA)
# RNA: GGGAGUUCUACAGUCCGACGAUCAGAAGGGAAAAGCCAGCCCUUUGUAUAGAAAUUUUGCUUUUUUUUCCCUCAUUCUACUUUAGAACUGCAAGCUUGUGCACUGUGGAUGCGUGAAUAUUUUAGUGUGAAACGUGUUUUUGUCAACAGAGGAUUGAGCAUCA
# B2: chr5:16663783:16663884:-|3pUTR|ENSG00000145555|msi1|FALSE|bound_elsewhere (ssRNA)
# RNA: GGGAGUUCUACAGUCCGACGAUCUGAGGAUACAAAAUUCACAGAUGCUCAAGUCCCUGCUAUACAGUGGUAUAAUAUUUGCAUAGAACCUGCACACAUCUUUCCUUACCCUUUAAAUCAUCUCCAGGUUACAGAUACCUAGCACAACAGAGGAUUGAGCAUCA
# B3: chr1:186359875:186359976:-|CDS|ENSG00000047410|msi1_unk|FALSE|overlapping (ssRNA)
# RNA: GGGAGUUCUACAGUCCGACGAUCGGAAACUCAGGAUCAGUUGCUUUUGGAGAAACUAGAGAACAAAAGAAUUAAUAAGUACCUAGAUGAAAUAGUGAAAGAAGUGGAAGCCAAAGCACCAAUUUUGAAACGCCAGCGUGAGGACAACAGAGGAUUGAGCAUCA
# B4: chr3:97755980:97756081:+|3pUTR|ENSG00000080224|unk|total|mutant (ssRNA)
# RNA: GGGAGUUCUACAGUCCGACGAUCUAAUUAAAAAUCUCUUUCCUACCUUCCGUAAUUUGCCGGAUGAACUGUAUGCAUUCCGACCGAAAUUGCUUUUGUUAAAUUUACAUUUAAACACAUCUUCAUUCACUCCGAGAAGCCAUACAACAGAGGAUUGAGCAUCA
# B5: chr1:32196777:32196878:+|3pUTR|ENSG00000084652|msi1|FALSE|unique (ssRNA)
# RNA: GGGAGUUCUACAGUCCGACGAUCUUUGAAGCUAGUUCAUUGUCCUGCAGGUCCCUUCAUCUUCCAUACCUAGCCCACUCUUUUAGCCCUUACCUUAAAUCUCUCAGAUAAGUUGGUUCACAAAGAAUGUUAAGUACUGAAUCACAACAGAGGAUUGAGCAUCA
# B6: chr2:223975255:223975490:-|3pUTR|ENSG00000135919|msi1|FALSE|bound_elsewhere (ssRNA)
# RNA: GGGAGUUCUACAGUCCGACGAUCUUUAAAUUCUUUUCCCCCAUCCCCCUCCAAAGUCUUGAUAGCAAGCGUUAUUUUGGUGGUAGAAACGGUGAAAUCUCUAGCCUCUUUGUGUUUUUGUUGUUGUUGUUGUUGUUGUUUUAUCAACAGAGGAUUGAGCAUCA
# B7: ENSG00000052841:stop:overlap|stop_codon|ENSG00000052841|stop_codon|NA|stop_codon (ssRNA)
# RNA: GGGAGUUCUACAGUCCGACGAUCAGAACCGAAUCCAGACCAUCCAGUGUCACUUAAUGCUGAAGAAGGGACGGCGCUCUCCUUAGUGCACUUCUUCCUUCUCUCUUUCUCUUUACUCAUGCUCUAAAAAAAAAGAAUAAGAAACAACAGAGGAUUGAGCAUCA
# B8: chr5:136174412:136174513:+|CDS|ENSG00000113658|unk|total|mutant (ssRNA)
# RNA: GGGAGUUCUACAGUCCGACGAUCUAUGUUGGUGGAGAGGUGUAUGCGGAAUGCCUCAGUGACAGCAGCAUAUUUGUACAGAGCCGGAACUGCAACUUUCAUCAUGGCUUUCAUCCCACCACUGUCUGUAAGAUUCCCAGCAGCCAACAGAGGAUUGAGCAUCA
# B9: chr11:10797513:10797714:-|3pUTR|ENSG00000110321|msi1_unk|FALSE|overlapping (ssRNA)
# RNA: GGGAGUUCUACAGUCCGACGAUCUUCUGCAUAAGGUUUUUUUGUAGUGUAAUGUCUUAAUCAUAGUCUACCAUCAAAUAUUUUAGGAGUAUCUUUAAUGUUUAGAUAGUAUAUUAGCAGCAUGCAAUAAUUACAUCAUAAGUUCAACAGAGGAUUGAGCAUCA
# B10: chrX:129805617:129805718:-|3pUTR|ENSG00000188706|msi1|FALSE|unique (ssRNA)
# RNA: GGGAGUUCUACAGUCCGACGAUCUCUUUUCCCAUUAGAUAUAUGUAAGUAGUUGUAGUAGAGAUAAUAAUUGACAUUUCUCGUAGACUACCCAGAAACUUUUUUAAUACCUGUGCCAUUCUCAAUAAGAAUUUAUGAGAUGCCCAACAGAGGAUUGAGCAUCA
# B11: chr12:909583:909684:+|3pUTR|ENSG00000060237|unk|FALSE|bound_elsewhere (ssRNA)
# RNA: GGGAGUUCUACAGUCCGACGAUCUAGCUCUGUCCUUUACUUAUUGAGACACUUUAACUUUUUCCUUUGUAUUUCCAUUGUAUUAGAUAAAUAAAUGUGAAUGUAAAAUUGUAUAAAUUACUGUACUUGAAUACUUCUGUUUCCCAACAGAGGAUUGAGCAUCA
# B12: chr13:110149936:110150037:-|3pUTR|ENSG00000187498|msi1|FALSE|unique (ssRNA)
# RNA: GGGAGUUCUACAGUCCGACGAUCUUCUUGUAUUAUAAUUAAUUUUCUACCCCCAGAGAUAAAUGUUUGUUUAUAUCACUGUCUAGCUGUUUCAAAAUUUAGGUCCCUUGGUCUGUACAAAUAAUAGCAAUGUAAAAAUGGUUUCAACAGAGGAUUGAGCAUCA
# B13: chr12:98549999:98550103:+|3pUTR|ENSG00000120802|unk|FALSE|unique (ssRNA)
# RNA: GGGAGUUCUACAGUCCGACGAUCUGUUUCCCAUACUGUUUUCAGCCUUUUGUUUAUAAUUAGAAAUUGUGAGAAGCUUCAUUUAGUGUUUAAAAAUGUGGGGAGAUAAAUCAGACUUAACAUGUAUGUAAGAUCAAUUCACUUCAACAGAGGAUUGAGCAUCA
# B14: chr2:24000049:24000165:+|3pUTR|ENSG00000173960|unk|FALSE|unique (ssRNA)
# RNA: GGGAGUUCUACAGUCCGACGAUCGUAGCAUAUGACUGGAAACUAUAUUCAGUGCACUUUCUCCAAAAGACUACCCAGAAAAAUAGACUUAUUUUCAAAUACCAGUUAUCAAGAUAUAUUAAAUAGCUGUAUUGUUUAGAAUCUCAACAGAGGAUUGAGCAUCA
# B15: chr12:98549999:98550103:+|3pUTR|ENSG00000120802|unk|total|mutant (ssRNA)
# RNA: B13 RNA with U60C, A61C, U83C, A84C
# B16: chr8:116846039:116846140:-|3pUTR|ENSG00000164754|msi1|FALSE|bound_elsewhere (ssRNA)
# RNA: GGGAGUUCUACAGUCCGACGAUCACAUUCAAUAUGAUGUGCCUGUAAACCAAGGAGUUUUCCCCGUUUGUAAAAAGACAUUGUAGAUAAUUGAAUGUUUGAUUUUAGAAAGGUCAUUAGUUUCUUGUUACACAUUUUGUUAGUCAACAGAGGAUUGAGCAUCA
# Biological target: T1, UNK ZnF1-6 (called full-length) (human, UniProt Q9C0B0 30-357)
# T1 sequence: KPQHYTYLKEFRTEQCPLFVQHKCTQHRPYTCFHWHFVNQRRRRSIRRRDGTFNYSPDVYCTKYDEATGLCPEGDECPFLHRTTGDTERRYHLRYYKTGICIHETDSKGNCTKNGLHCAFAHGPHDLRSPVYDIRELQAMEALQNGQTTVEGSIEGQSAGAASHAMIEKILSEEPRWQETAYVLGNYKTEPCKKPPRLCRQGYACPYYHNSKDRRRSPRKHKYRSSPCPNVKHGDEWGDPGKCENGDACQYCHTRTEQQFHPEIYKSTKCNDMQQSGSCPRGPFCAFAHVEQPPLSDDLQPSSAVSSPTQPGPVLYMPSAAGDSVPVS
# Experiment: nsRBNS (natural sequence RNA bind-n-seq); RBNS binding buffer (assumed for nsRBNS): 25 mM Tris pH 7.5, 150 mM KCl, 3 mM MgCl2, 0.01% Triton X-100, 500 ug/ml BSA, 20 U/ml SUPERase-In, 4 C; UNK is unkempt and MSI1 is Musashi-1; names of the RNAs are library labels; protein concentration not given here; high values mean tight binding
row,Binder,binding signal
1,B1,1.38 enrichment R
2,B2,0.456 enrichment R
3,B3,4.28 enrichment R
4,B4,0.569 enrichment R
5,B5,1.19 enrichment R
6,B6,2.44 enrichment R
7,B7,0.995 enrichment R
8,B8,0.849 enrichment R
9,B9,1.96 enrichment R
10,B10,101 enrichment R
11,B11,12.7 enrichment R
12,B12,119 enrichment R
13,B13,6.12 enrichment R
14,B14,3.33 enrichment R
15,B15,0.419 enrichment R
16,B16,5.22 enrichment R
